Experiments:
[1] = biological target: Serine/threonine-protein kinase pim-2 (Homo sapiens) (UniProt Q9P1W9); conditions: at 1 µM;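 further: each value is a mean of the inhibition measurements against the kinase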
[2] = biological target: Serine/threonine-protein kinase pim-3 (Homo sapiens) (UniProt Q86V86); conditions: at 0.1 µM
[3] = biological target: Serine/threonine-protein kinase pim-3 (Homo sapiens) (UniProt Q86V86); conditions: at 1 µM
[4] = biological target: T1, MAP kinase-activated protein kinase 5 (Homo sapiens) (UniProt Q8IW41); conditions: at 0.1 µM
T1 sequence (whole entry): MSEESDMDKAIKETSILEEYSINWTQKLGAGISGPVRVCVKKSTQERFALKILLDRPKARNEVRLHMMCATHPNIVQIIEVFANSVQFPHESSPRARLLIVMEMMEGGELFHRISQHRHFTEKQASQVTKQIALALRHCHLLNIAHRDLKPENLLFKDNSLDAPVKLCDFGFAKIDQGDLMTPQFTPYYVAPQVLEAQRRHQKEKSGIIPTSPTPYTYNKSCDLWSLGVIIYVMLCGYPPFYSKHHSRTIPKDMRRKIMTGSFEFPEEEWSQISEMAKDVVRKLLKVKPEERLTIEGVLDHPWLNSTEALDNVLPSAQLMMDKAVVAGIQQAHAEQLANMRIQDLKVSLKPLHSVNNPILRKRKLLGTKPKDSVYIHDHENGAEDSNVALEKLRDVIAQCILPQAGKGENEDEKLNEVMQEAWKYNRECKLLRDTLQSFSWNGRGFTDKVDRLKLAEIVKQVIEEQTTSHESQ

[5] = biological target: T1, MAP kinase-activated protein kinase 5 (Homo sapiens); conditions: at 1 µM
[6] = biological target: Serine/threonine-protein kinase SIK1 (Homo sapiens) (UniProt P57059); conditions: at 0.1 µM
Serine/threonine-protein kinase SIK1 (Homo sapiens), sequence (P57059 whole entry): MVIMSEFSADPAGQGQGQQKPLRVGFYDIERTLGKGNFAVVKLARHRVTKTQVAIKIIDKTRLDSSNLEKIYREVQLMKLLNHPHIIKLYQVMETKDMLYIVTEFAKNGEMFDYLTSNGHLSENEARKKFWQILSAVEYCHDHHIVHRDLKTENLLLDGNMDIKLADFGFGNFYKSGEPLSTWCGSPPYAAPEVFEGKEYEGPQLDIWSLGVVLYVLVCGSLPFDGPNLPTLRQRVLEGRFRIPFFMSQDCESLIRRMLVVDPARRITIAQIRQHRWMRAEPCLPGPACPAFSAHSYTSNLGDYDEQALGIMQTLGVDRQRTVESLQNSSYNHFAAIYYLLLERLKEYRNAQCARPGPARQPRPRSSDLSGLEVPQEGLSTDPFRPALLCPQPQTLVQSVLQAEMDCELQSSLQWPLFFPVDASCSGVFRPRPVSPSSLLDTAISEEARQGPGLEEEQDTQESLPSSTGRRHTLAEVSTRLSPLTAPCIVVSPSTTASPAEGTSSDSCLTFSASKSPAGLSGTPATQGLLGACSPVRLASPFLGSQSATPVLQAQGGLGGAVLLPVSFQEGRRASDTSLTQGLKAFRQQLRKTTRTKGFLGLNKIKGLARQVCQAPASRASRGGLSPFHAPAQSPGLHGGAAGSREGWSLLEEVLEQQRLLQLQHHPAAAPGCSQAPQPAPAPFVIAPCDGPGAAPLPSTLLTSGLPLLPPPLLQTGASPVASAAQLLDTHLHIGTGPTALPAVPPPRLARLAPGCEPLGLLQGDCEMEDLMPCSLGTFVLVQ

[7] = biological target: Serine/threonine-protein kinase SIK1 (Homo sapiens) (UniProt P57059); conditions: at 1 µM
[8] = biological target: Serine/threonine-protein kinase SIK2 (Homo sapiens) (UniProt Q9H0K1); conditions: at 0.1 µM
Serine/threonine-protein kinase SIK2 (Homo sapiens), sequence (Q9H0K1 whole entry, looked up): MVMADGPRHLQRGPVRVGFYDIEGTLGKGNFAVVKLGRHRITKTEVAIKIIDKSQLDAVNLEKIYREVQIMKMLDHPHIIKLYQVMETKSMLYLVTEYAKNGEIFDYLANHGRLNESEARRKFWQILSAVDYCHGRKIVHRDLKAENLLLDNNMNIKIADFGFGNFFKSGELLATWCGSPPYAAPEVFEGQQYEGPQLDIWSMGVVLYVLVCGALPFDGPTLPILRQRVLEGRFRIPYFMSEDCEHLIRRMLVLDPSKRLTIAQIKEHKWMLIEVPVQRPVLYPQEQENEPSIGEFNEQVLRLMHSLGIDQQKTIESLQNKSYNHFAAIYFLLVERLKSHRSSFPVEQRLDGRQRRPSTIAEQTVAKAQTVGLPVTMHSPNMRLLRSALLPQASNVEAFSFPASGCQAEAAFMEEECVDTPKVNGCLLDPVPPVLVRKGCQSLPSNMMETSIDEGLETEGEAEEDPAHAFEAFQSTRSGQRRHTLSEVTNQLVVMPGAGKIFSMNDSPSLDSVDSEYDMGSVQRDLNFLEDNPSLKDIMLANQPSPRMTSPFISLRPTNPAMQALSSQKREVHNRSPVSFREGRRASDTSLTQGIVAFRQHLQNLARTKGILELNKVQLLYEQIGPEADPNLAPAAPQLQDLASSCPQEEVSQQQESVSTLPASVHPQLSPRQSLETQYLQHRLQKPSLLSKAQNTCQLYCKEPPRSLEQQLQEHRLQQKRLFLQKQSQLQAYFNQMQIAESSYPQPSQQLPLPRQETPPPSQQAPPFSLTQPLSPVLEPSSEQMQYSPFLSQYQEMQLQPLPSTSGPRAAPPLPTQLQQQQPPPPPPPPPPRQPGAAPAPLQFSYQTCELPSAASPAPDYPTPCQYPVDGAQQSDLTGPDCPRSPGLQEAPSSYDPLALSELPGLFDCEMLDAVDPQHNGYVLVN

[9] = biological target: Serine/threonine-protein kinase SIK2 (Homo sapiens) (UniProt Q9H0K1); conditions: at 1 µM
[10] = biological target: T2, Serine/threonine-protein kinase TBK1 (Homo sapiens) (UniProt Q9UHD2); conditions: at 0.1 µM
T2 sequence (whole entry): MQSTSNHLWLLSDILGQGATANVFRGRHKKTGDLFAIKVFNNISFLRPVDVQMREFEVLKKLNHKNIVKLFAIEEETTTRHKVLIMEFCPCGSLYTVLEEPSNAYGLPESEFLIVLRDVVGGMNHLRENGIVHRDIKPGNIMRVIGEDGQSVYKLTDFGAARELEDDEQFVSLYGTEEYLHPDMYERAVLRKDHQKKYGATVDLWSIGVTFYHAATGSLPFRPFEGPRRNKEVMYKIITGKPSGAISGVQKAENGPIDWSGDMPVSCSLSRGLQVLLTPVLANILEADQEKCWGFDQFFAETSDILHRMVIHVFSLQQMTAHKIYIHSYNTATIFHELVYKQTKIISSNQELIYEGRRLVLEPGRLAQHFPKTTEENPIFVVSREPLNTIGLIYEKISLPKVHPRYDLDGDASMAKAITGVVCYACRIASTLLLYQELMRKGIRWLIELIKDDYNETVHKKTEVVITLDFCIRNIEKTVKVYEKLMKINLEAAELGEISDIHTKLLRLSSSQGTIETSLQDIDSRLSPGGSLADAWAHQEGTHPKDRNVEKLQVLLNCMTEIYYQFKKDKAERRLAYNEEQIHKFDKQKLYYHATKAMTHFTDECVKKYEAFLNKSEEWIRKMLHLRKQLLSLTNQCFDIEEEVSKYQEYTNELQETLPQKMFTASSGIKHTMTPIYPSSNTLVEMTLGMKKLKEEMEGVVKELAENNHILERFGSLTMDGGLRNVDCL

[11] = biological target: T2, Serine/threonine-protein kinase TBK1 (Homo sapiens); conditions: at 1 µM
[12] = biological target: T3, Testis-specific serine/threonine-protein kinase 1 (Homo sapiens) (UniProt Q9BXA7); conditions: at 0.1 µM
T3 sequence (whole entry): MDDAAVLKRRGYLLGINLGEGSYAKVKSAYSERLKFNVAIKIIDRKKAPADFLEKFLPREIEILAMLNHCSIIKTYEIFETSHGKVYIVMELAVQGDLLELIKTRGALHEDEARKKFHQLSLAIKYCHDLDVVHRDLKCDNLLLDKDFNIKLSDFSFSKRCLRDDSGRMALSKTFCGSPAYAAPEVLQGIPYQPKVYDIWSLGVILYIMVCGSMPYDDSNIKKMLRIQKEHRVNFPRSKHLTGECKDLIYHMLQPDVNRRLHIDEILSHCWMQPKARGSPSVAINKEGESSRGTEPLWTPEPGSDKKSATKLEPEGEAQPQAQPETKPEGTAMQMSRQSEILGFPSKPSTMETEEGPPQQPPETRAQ

[13] = biological target: T3, Testis-specific serine/threonine-protein kinase 1 (Homo sapiens); conditions: at 1 µM
[14] = biological target: T4, Testis-specific serine/threonine-protein kinase 2 (Homo sapiens) (UniProt Q96PF2); conditions: at 0.1 µM
T4 sequence (whole entry): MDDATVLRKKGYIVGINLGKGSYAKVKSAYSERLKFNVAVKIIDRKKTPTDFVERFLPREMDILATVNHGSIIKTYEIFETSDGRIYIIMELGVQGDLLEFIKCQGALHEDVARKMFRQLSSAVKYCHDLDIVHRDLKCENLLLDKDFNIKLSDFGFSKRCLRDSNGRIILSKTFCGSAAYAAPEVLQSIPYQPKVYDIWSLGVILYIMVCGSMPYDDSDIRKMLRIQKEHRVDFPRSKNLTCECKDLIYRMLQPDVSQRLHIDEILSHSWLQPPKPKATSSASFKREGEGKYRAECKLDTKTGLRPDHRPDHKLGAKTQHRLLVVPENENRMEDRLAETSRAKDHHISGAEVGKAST

[15] = biological target: T4, Testis-specific serine/threonine-protein kinase 2 (Homo sapiens); conditions: at 1 µM
[16] = biological target: Casein kinase I isoform alpha (Homo sapiens) (UniProt P48729); conditions: at 0.1 µM
Casein kinase I isoform alpha (Homo sapiens), sequence (P48729 2-337 limits assumed): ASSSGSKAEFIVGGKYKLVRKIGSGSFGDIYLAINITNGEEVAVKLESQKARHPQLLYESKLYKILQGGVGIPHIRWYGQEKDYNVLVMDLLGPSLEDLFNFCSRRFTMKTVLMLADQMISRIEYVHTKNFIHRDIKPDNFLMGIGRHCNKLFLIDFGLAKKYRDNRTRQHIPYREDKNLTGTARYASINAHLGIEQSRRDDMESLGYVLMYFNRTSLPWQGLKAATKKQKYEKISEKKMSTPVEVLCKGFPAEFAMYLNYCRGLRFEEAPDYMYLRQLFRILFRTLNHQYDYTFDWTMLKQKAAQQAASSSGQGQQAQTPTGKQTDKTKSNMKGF

[17] = biological target: Casein kinase I isoform alpha (Homo sapiens) (UniProt P48729); conditions: at 1 µM
[18] = biological target: Casein kinase I isoform gamma-1 (Homo sapiens) (UniProt Q9HCP0); conditions: at 0.1 µM
Casein kinase I isoform gamma-1 (Homo sapiens), sequence (Q9HCP0 whole entry, looked up, canonical isoform): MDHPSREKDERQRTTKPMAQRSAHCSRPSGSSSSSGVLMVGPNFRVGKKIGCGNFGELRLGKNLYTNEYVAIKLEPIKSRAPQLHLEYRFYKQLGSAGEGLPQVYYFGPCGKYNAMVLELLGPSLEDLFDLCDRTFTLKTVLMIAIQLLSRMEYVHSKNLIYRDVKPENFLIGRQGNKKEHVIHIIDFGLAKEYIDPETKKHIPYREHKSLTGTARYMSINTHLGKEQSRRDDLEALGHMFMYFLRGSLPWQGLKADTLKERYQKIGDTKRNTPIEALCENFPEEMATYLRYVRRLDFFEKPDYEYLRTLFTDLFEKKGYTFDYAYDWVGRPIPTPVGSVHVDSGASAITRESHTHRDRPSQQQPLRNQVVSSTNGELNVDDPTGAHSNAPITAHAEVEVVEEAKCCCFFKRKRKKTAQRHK

[19] = biological target: Casein kinase I isoform gamma-1 (Homo sapiens) (UniProt Q9HCP0); conditions: at 1 µM
[20] = biological target: Casein kinase I isoform gamma-2 (Homo sapiens) (UniProt P78368); conditions: at 0.1 µM;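 further: values are mean inhibition figures reported as part of the GSK PKIS dataset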
Casein kinase I isoform gamma-2 (Homo sapiens), sequence (P78368 whole entry, looked up, canonical isoform): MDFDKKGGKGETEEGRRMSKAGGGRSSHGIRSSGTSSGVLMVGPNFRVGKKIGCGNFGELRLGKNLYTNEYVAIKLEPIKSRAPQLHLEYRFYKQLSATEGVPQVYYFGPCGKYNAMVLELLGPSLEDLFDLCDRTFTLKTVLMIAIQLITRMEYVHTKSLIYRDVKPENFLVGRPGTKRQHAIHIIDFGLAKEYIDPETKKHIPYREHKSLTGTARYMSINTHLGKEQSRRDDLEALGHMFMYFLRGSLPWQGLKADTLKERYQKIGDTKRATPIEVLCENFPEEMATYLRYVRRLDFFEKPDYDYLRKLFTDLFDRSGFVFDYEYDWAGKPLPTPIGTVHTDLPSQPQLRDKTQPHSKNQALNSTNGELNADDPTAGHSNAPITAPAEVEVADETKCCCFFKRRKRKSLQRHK

Serine/threonine-protein kinase pim-2 (Homo sapiens), sequence (Q9P1W9 whole entry, looked up): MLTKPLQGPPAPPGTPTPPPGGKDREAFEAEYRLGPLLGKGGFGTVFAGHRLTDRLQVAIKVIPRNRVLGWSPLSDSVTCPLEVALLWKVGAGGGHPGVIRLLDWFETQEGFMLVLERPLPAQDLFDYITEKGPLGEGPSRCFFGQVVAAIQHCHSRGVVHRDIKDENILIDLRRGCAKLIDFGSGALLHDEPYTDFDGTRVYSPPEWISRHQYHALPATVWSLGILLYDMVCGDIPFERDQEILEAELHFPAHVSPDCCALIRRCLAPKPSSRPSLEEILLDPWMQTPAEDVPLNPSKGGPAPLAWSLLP

Row | SMILES | inhibition [1] [%] | inhibition [2] [%] | inhibition [3] [%] | inhibition [4] [%] | inhibition [5] [%] | inhibition [6] [%] | inhibition [7] [%] | inhibition [8] [%] | inhibition [9] [%] | inhibition [10] [%] | inhibition [11] [%] | inhibition [12] [%] | inhibition [13] [%] | inhibition [14] [%] | inhibition [15] [%] | inhibition [16] [%] | inhibition [17] [%] | inhibition [18] [%] | inhibition [19] [%] | inhibition [20] [%]
1 | CCn1c(-c2nonc2N)nc2c(C#CC(C)(C)O)nc(O[C@@H](CN)c3ccccc3)cc21 | 20.6 | 4.66 | 39 | -0.85 | -1.11 | -0.97 | 8.3 | -0.81 | 14.8 | 20.9 | 68 | 85.5 | 95.6 | 1.41 | 14.8 | 1.59 | 4.15 | -0.58 | 7.01 | -0.78
2 | COc1cc(C=NNc2ncnc3c2cnn3Cc2ccccc2)ccc1O | 4.62 | 1.07 | 5.08 | -1.78 | -1.84 | – | -3.99 | -6 | – | 0.04 | 3.75 | -3.19 | -2.62 | -2.34 | -2.56 | -0.09 | -4.3 | -3.34 | -3.33 | -2.95
3 | Cc1cc(-c2ccco2)cc(C)c1/C=C/c1cncc(-c2nn[nH]n2)c1 | 1.49 | 0.12 | 1.83 | 0.41 | 0.28 | -0.49 | 6.77 | -2.65 | 0.13 | 0.36 | 2.37 | 1.7 | 2.37 | 1.46 | 0.42 | 1.02 | -0.59 | 1.01 | 1.56 | 0.62
4 | NS(=O)(=O)c1ccc(-c2ccc3c(NC(=O)C4CC4)n[nH]c3c2)cc1 | 0.28 | -0.26 | -1.81 | 0.51 | 0.89 | 5.15 | 3.27 | 1.79 | 8.87 | 5.3 | 3.1 | 0.11 | -0.04 | 1.09 | -2.52 | 6.65 | 2.79 | 1.56 | 2.58 | 1
5 | CCn1c(-c2nonc2N)nc2c(C#CC(C)(C)O)ncc(OC[C@@H]3CCCN3)c21 | 7.09 | 1.81 | 10.1 | 0.11 | 0.32 | 1.03 | 4.19 | -4.09 | 6.59 | 5.1 | 41.2 | 20.6 | 70.4 | 4.9 | 2.67 | -1.71 | -2.58 | 1.04 | 2.69 | 1.05
6 | COc1cc2c(cc1Nc1nc(Nc3ccsc3C(N)=O)c3cc[nH]c3n1)N(C(=O)CN(C)C)CCC2 | 3.29 | 6.22 | 38.3 | 1.1 | 1.23 | -0.68 | -0.04 | -2.92 | 5.93 | 9.46 | 25 | 92.3 | 95.5 | 59.4 | 91.2 | -0.45 | 4.2 | -0.49 | 5.86 | –
7 | CCn1c(-c2nonc2N)nc2c(C#CC(C)(C)O)ncc(OCC3CCNCC3)c21 | 3.34 | 3.02 | 21 | 1.57 | 2.94 | 4.3 | 18 | 3.58 | 18.4 | 5.26 | 44.7 | 24.4 | 73 | 2.77 | 5.17 | 4.15 | 4.34 | -0.98 | 0.65 | -1.19
8 | Nc1nonc1-c1nc2cnccc2n1C1CCCCC1 | 37.5 | 11.4 | 56.9 | -0.83 | -1.13 | -4.72 | -3.76 | -6.25 | 9.23 | 3.95 | 24.8 | 0.17 | 6.12 | -1.12 | -2.07 | -1.01 | -0.02 | -2.65 | -0.45 | -2.61
9 | COc1cccc(COc2cc(-n3cnc4ccccc43)sc2C(N)=O)c1 | 1.31 | 0.12 | 0.33 | 0.16 | -0.81 | -0.86 | 3.4 | -0.88 | -4.75 | -1.18 | 1.53 | -0.31 | -0.86 | 0.72 | -0.49 | -2.17 | -2.7 | 1.18 | 2.68 | 2.02
10 | Fc1ccc(-c2ncn(C3CCNCC3)c2-c2ccnc(Oc3ccccc3)n2)cc1 | -3.69 | -0.25 | -0.02 | 0.89 | 1.1 | 2.14 | 8.86 | -0.18 | 7.64 | 0.83 | 2.78 | 2.36 | 1.65 | 0.82 | 0.7 | 4.72 | 30.9 | -1.52 | 4.5 | -1.96
11 | NS(=O)(=O)c1ccc(N/C=C2\C(=O)Nc3ccc4ncsc4c32)cc1 | 1.21 | 0.54 | 4.12 | 2.27 | 7.16 | 2.12 | 21 | 9 | 25.8 | 10.7 | 46.7 | 5.24 | 19.4 | 1.13 | 2.94 | 3.99 | 14.7 | 4.38 | 9.59 | 2.65
12 | COc1cccc(-n2ncc3c(N/N=C/c4ccncc4)ncnc32)c1 | 1.69 | 0.83 | 4.38 | 1.56 | 3.04 | 4.22 | 27.9 | 15.4 | 54 | 3.12 | 13.1 | 4.13 | 5.05 | 1.6 | 2.48 | 6.11 | 11.2 | 3.65 | 7.48 | 3.26
13 | NC(=O)c1sc(-n2cnc3cc(C(F)(F)F)ccc32)cc1OCc1ccccc1Br | 1.16 | 1.55 | 2.84 | 0.86 | 0.76 | 6.45 | 1.7 | -0.18 | 3.79 | 0.98 | 1.3 | 2.93 | 3.05 | 2.48 | 1.1 | 1.1 | -0.24 | 1.09 | -0.28 | 0.61
14 | CCn1c(-c2nonc2N)nc2c(C#CCN)ncc(OCCCN)c21 | 5.54 | 9.18 | 33 | -1.32 | 1.09 | -4.16 | -7.22 | -2.87 | -1.04 | -0.18 | 4.32 | -0.75 | 11.3 | -0.97 | 4.75 | 1.05 | -3.92 | -2.42 | -2.61 | -0.29

Reference: ChEMBL document CHEMBL1961873, “Compounds: GSK PKIS; Assays: Nanosyn kinase panel” (2012)
